# The supplement of paper PMC9135407
# Where a name gives a salt, the structure may show the parent alone. Values without a mark were called inactive.
# Tested on: primary human hepatic stellate cells (donor 1)
# Assay: COL1A1 mRNA fold change vs DMSO (normalised to PSMB2); higher = more COL1A1 expression, active = hit call of the paper
# Settings: 48 h
# Protocol: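 Secondary qRT-PCR screen in primary human HSCs (donor 1), 384-well plates, with compounds dispensed in quadruplicate and incubated for 48 h. Cells-to-CT lysates were used for multiplexed TaqMan qPCR of ACTA2 or COL1A1 with PSMB2 as reference. Fold changes versus DMSO come from a linear model (Ct_gene ~ Ct_PSMB2 + plate + chemical). A hit is defined as COL1A1 and ACTA2 FC <0.5 (FDR <0.05) with PSMB2 between 0.2 and 2.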
row,Structure (SMILES),COL1A1 mRNA fold change
1,"CCCCCCCCCCCCC/C=C/[C@@H](O)[C@H](CO)N(C)C [N,N-Dimethylsphingosine] (3.33333 µM)",0.928
2,Cc1ccc(-c2ccc3c(ccc4sc5c(c43)NC[C@@H](C)NC5=O)n2)cn1 (33.3333 µM),1.21
3,CN1CCCN(C(c2ccccc2)c2ccc(Cl)cc2)CC1 (stereo not given) [Homochlorcyclizine dihydrochloride] (33.3333 µM),0.0131 (active)
4,N=C(N)SCCc1ccc(OCc2ccc([N+](=O)[O-])cc2)cc1 [KB-R7943 mesylate] (33.3333 µM),0.168 (active)
5,NC1(c2ccc(-c3nc4ccn5c(=O)[nH]nc5c4cc3-c3ccccc3)cc2)CCC1 (11.1 µM),0.184
6,Cc1[nH]c(/C=C2\C(=O)Nc3ccc(S(=O)(=O)N(C)c4cccc(Cl)c4)cc32)c(C)c1C(=O)N1CCN(C)CC1 (33.3333 µM),0.254 (active)
7,O=C(c1ccc(/C=C/c2n[nH]c3ccccc23)cc1)N1CCNCC1 (33.3333 µM),0.0707
8,"Cc1ccc(NC(=O)c2ccc(CN3CCN(C)CC3)cc2)cc1Nc1nc(-c2cccnc2)cs1 [Masitinib (AB1010, Masivet)] (6.66667 µM)",1.31
9,CN1CCN2c3ccccc3Cc3ccccc3C2C1 (stereo not given) [Mianserin hcl] (25.2333 µM),0.529
10,COC(=O)N[C@H](C(=O)N1CCC[C@H]1c1ncc(-c2ccc(-c3ccc(-c4cnc([C@@H]5CCCN5C(=O)[C@@H](NC(=O)OC)C(C)C)[nH]4)cc3)cc2)[nH]1)C(C)C (33.3333 µM),0.0176
11,CN1CCN(Cc2ccc(-c3cnc4[nH]cc(-c5ccc6[nH]ccc6c5)c4c3)cc2)CC1 (6.66667 µM),0.0518 (active)
12,CCN(CC)CC#CCOC(=O)C(O)(c1ccccc1)C1CCCCC1 (stereo not given) [Oxybutynin chloride] (16.9333 µM),0.755
13,CC#CCOC(=O)c1c(C)nc2sc3c(c2c1N)CCC(O)C3 (stereo not given) (33.3333 µM),2.5
14,C#C[C@]1(O)CC[C@H]2[C@@H]3CCC4=Cc5oncc5C[C@]4(C)[C@H]3CC[C@@]21C [Danazol] (33.3333 µM),0.0336 (active)
15,CN1CCC(Nc2ncc3ncnc(Nc4ccc(F)c(Cl)c4)c3n2)CC1 [BIBX 1382 dihydrochloride] (33.3333 µM),0.00366
16,CN(C)Cc1c(C(=O)NCCOc2ccc(C(=O)NO)cc2)oc2ccccc12 (33.3333 µM),0.0321 (active)
17,C#CC1(O)CC[C@H]2[C@@H]3CCC4=CC(=O)CC[C@@H]4[C@H]3CC[C@@]21CC (stereo not given in full) [Norgestrel] (21.3333 µM),1.14
18,O=C(Nc1cc(C(F)(F)F)cc(C(F)(F)F)c1)c1cc(Cl)ccc1O (33.3333 µM),0.203 (active)
19,COC(=O)C[C@](O)(CCCC(C)(C)O)C(=O)O[C@@H]1C(OC)=C[C@]23CCCN2CCc2cc4c(cc2[C@H]13)OCO4 [Homoharringtonine] (33.3333 µM),0.0354 (active)
20,Cc1cccc(Nc2nc(-c3ccncc3)cs2)c1 (11.1 µM),0.552

row,Structure (SMILES),COL1A1 mRNA fold change
1,CC(/C=C/C(=O)NO)=C\[C@@H](C)C(=O)c1ccc(N(C)C)cc1 [Trichostatin A] (3.33333 µM),0.405 (active)
2,CNCc1ccc(-c2cc(-c3nc(-c4ccc(S(=O)(=O)C(C)C)cc4)cnc3N)on2)cc1 (11.1 µM),0.0438
3,C[C@@H](Oc1cc(-c2cnn(C3CCNCC3)c2)cnc1N)c1c(Cl)ccc(F)c1Cl (11.1 µM),0.235 (active)
4,C[C@]12CC[C@H](O)CC1=CC[C@@H]1[C@@H]2CC[C@]2(C)C(n3cnc4ccccc43)=CC[C@@H]12 [Galeterone] (33.3333 µM),0.0557
5,CCCCCCCCc1ccc(CCC(N)(CO)CO)cc1 [Fingolimod (FTY720) HCl] (11.1 µM),0.392
6,CCNC(=O)c1noc(-c2cc(C(C)C)c(O)cc2O)c1-c1ccc(CN2CCOCC2)cc1 (11.1 µM),1.09
7,CNCCC(Oc1ccc(C(F)(F)F)cc1)c1ccccc1 (stereo not given) [Fluoxetine hydrochloride] (33.3333 µM),0.114 (active)
8,Cc1cc(C(=O)Nc2cc(Nc3ccc4c(/C=C/c5ccccn5)n[nH]c4c3)ccc2F)n(C)n1 (33.3333 µM),0.363 (active)
9,Cc1nc(Nc2ncc(C(=O)Nc3c(C)cccc3Cl)s2)cc(N2CCN(CCO)CC2)n1 (33.3333 µM),0.446 (active)
10,COc1cc2ncn(-c3cc(OCc4ccccc4C(F)(F)F)c(C(N)=O)s3)c2cc1OC (33.3333 µM),1.1
11,CC(C)NCCCn1c(Sc2cc3c(cc2I)OCO3)nc2c(N)ncnc21 (33.3333 µM),0.844
12,CC1(C)CC(=O)c2c(C(F)(F)F)nn(-c3ccc(C(N)=O)c(N[C@H]4CC[C@H](OC(=O)CN)CC4)c3)c2C1 (33.3333 µM),0.807
13,CSc1ccc2c(c1)C(N1CCN(C)CC1)Cc1ccccc1S2 (stereo not given) [Methiothepin maleate] (33.3333 µM),0.00214
14,Cc1cc(Nc2cc(N3CCN(C)CC3)nc(/C=C/c3ccccc3)n2)n[nH]1 (11.1 µM),0.343
15,[O-][S+](c1ccccc1)c1ccc2nnnn2n1 (stereo not given) (33.3333 µM),0.0868
16,Cc1ccc(NC(=O)C(C)C)cc1C1CCN(Cc2ccc(Oc3ccc(F)c(F)c3)cc2)CC1 (33.3333 µM),0.0966
17,COc1ccc(NS(=O)(=O)c2sc3ccc(Cl)cc3c2C)cc1N1CCNCC1 (33.3333 µM),0.0858 (active)
18,NC[C@@H]1O[C@H](C23CC4CC(CC(C4)C2)C3)Cc2c1ccc(O)c2O (33.3333 µM),0.136
19,O=C(Nc1ncc(SCCN2CCCC2)s1)[C@]1(c2ccc(S(=O)(=O)C3CC3)cc2)C[C@H]1C1CCCCC1 (11.1 µM),0.0203 (active)
20,OCCN1CCN(CCCN2c3ccccc3Sc3ccc(C(F)(F)F)cc32)CC1 (33.3333 µM),0.0645
